Sampled rows, rich in hits. Any-hit rate of the full collection: about 1.3%.
INS promoter inh – TRM-6 insulin promoter activity inhibition. TRM-6 cells (human fetal islet line), insulin promoter-eGFP reporter, imaging; reporter expression induced with tamoxifen. inhibition, % at 2 µM. 0.9% of 130,000 active. AID 1273;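 active = inhibition above the mean plus 3 SD, with well images judged a real hit on visual review, cut at about 60% in these data, passing the limit was not always enough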
IL1B NFkB pot – enhances IL-1B driven NFkB nuclear translocation | AID 819 | HUVEC IL-1B NFkB p65 nuclear translocation imaging | 0.3% of 94,000 active | activation, % at 2 µM;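 active = activation above 40%, about the mean plus 3 SD, also judged a hit on visual image review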;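 note: percent activation is computed from the nuclear over cytoplasmic p65 intensity ratio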
NFkB transloc inh – blocks IL-1B driven NFkB nuclear translocation in HUVEC cells. HUVEC IL-1B NFkB p65 nuclear translocation imaging. inhibition, % at 2 µM. 0.43% of 94,000 active. AID 796;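 active = inhibition above about 30% together with a positive call from visual inspection of the well image, limit read from the data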;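 note: nuclear over cytoplasmic p65 intensity ratio measured by imaging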
IL1B cytotox – toxic to HUVEC cells under IL-1B stimulation; HUVEC cell count loss, Hoechst imaging, IL-1B stimulated; cell count reduction, % at 2 µM; 0.41% of 94,000 active; AID 845;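 active = cell count reduction more than 3 SD above the screen-wide mean, cut at about 70% in these data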
A number is an active result; . = inactive; / = not tested or not shown.

SMILES	INS promoter inh	IL1B NFkB pot	NFkB transloc inh	IL1B cytotox
CCCN(CCC)C(=O)CCSCCC(=O)N(CCC)CCC	.	/	/	/
c1cc2c3c(cccc3c1)C(N1CCCCCC1)=N2	.	.	.	.
COc1ccc(-c2cc(C(F)(F)F)nc(-n3cc(Cl)cn3)n2)cc1	.	.	.	.
O=C(c1cccs1)N1CCN(C(=O)C(c2ccccc2)c2ccccc2)CC1	.	.	40	.
O=C(O)CSc1nnc(CNc2cccc(C(F)(F)F)c2)n1Cc1ccco1	.	.	.	.
COC(=O)c1nnn(CC(=O)NC(=O)Nc2cccc(Cl)c2C)c1C(=O)OC	.	/	/	/
CC1OC23CCCCC2C(C#N)(C(=N)O3)C1(C#N)C#N (stereo unspecified)	77	.	.	.
Cc1cc(NC(=O)Cn2c(=O)c3c(ncn3CC(C)C)n(Cc3ccccc3)c2=O)no1	.	/	/	/
Cc1ccc(NCc2cccnc2)c(Br)c1	66.7	/	/	/
Cc1ccc(C)c(-c2nn(-c3cc(N4CCN(CCO)CC4)ccc3[N+](=O)[O-])c(=O)c3ccccc23)c1	.	.	.	.
O=C(C1CCC(=O)N1Cc1ccccc1Cl)N1CCN(c2ccc(F)cc2)CC1 (stereo unspecified)	/	.	.	77.8
CCN(CC)S(=O)(=O)c1cccc(C(=O)N[C@H](C(=O)OCC(N)=O)C(C)C)c1	.	.	34	.
Cc1ccc2nc(-c3ccccc3O)c(Nc3ccc4c(c3)OCCO4)n2c1	67	/	/	/
O=C(Nc1ccc2c(c1)OCCO2)N1CCOCC1	78	/	/	/
CCOC(=O)C1=C(c2ccccc2)O/C(=C(/C#N)C(F)(F)F)S1	.	.	56	.
COc1ccc(S(=O)(=O)Nc2ccc(NC(C)=O)cc2)cc1[N+](=O)[O-]	.	/	/	/
COC(=O)c1cc(NC(=O)/C=C/c2ccccc2)ccc1O	.	/	/	/
O=C(CN1CCN(c2ccc([N+](=O)[O-])cc2)CC1)Nc1nccs1	76.9	/	/	/
CC(C)c1nnc(NC(=O)C2CCCCC2)s1	/	.	.	.
COc1ccc(-c2cc(C(F)(F)F)nc(-n3cc(Br)cn3)n2)cc1	.	53.7	.	.
CN(C)S(=O)(=O)c1ccc(NC(=O)COC(=O)C2CC3CCCC(C2)C3=O)cc1 (stereo unspecified)	.	/	/	/
O=C1CC(C(=O)N2CCN(c3ccc(F)cc3)CC2)CN1CCc1ccccc1 (stereo unspecified)	/	.	.	.
CCOc1ccc2nc(SCC(=O)NC(=O)C(C)C)sc2c1	100	/	/	/
O=C(OCn1nnc2ccccc2c1=O)c1cn(-c2ccccc2)nc1-c1cccnc1	.	97.6	.	.
CCOP(=O)(O)c1cccc(OCCOCCOc2cccc(P(=O)(O)OCC)c2)c1	.	/	/	/
SMILES	INS promoter inh	IL1B NFkB pot	NFkB transloc inh	IL1B cytotox
O=c1[nH]ncc(NCc2ccc(Cl)cc2)c1Cl	.	/	/	/
CC(C)c1nnc(SCC(=O)NCc2ccco2)n1C	.	.	.	.
O=c1[nH]c(=O)n(Cc2ccccc2)c2nc(-c3ccc(Oc4ccc(F)cc4)c([N+](=O)[O-])c3)n(CCO)c12	73.5	/	/	/
CCN1CCN(c2cc(=O)n(Cc3ccc(F)cc3)c(=O)[nH]2)CC1	78	/	/	/
O=C(CN1CCN(c2ccc([N+](=O)[O-])cc2)CC1)Nc1ccccn1	.	/	/	/
O=c1cc(N2CCN(Cc3ccccc3)CC2)[nH]c(=O)n1Cc1ccc(F)cc1	.	.	.	.
CCN(CC)S(=O)(=O)c1cccc(-c2nnc(SCc3nc4ccccc4s3)o2)c1	87	.	.	.
O=C(c1ccsc1)N1CCN(C(=O)c2cccs2)CC1	.	.	.	78
COc1ccc(CNC(=O)C2CCCN(S(=O)(=O)c3cc(C)ccc3OC)C2)cc1 (stereo unspecified)	.	.	64	.
c1cc2c3c(cccc3c1)C(N1CCCCC1)=N2	87	.	.	.
COc1ccc(N(C(=O)/C=C/c2ccc(OC)c(OC)c2)C2=CC3CCC(C2)N3C)cc1 (stereo unspecified)	.	/	/	/
CCCCCCCC(=O)NC(Nc1ccc(S(N)(=O)=O)cc1)C(Cl)(Cl)Cl (stereo unspecified)	.	.	.	.
Cc1ccc(C)c(N2CCN(C(=O)CC3Sc4ccccc4NC3=O)CC2)c1 (stereo unspecified)	/	.	.	79
CCOC(=O)C1CCCN(c2c(N3CCN(c4ccccn4)CC3)c(=O)c2=O)C1 (stereo unspecified)	86	/	/	/
CC(=O)NC(Cc1ccc(C)cc1)C(=O)NC1CCN(C(=O)c2cnccn2)CC1 (stereo unspecified)	.	43.1	.	.
CC(C)C(OC(=O)c1cccs1)C(=O)NCc1ccc2c(c1)OCO2 (stereo unspecified)	.	/	/	/
COCCCNC(=O)c1cc(C(=O)c2ccccc2Br)c[nH]1	.	/	/	/
CCCn1c(SCC(=O)NCc2ccco2)nc2c1c(=O)n(C)c(=O)n2C	.	.	.	80.9
O=C(NC(=S)Nc1ccc(Cl)cn1)c1cccs1	.	.	.	.
O=C(NNS(=O)(=O)c1ccc(F)c(Cl)c1)c1cccc(S(=O)(=O)N2CCOCC2)c1	.	/	/	/
COc1ccc(OCC(=O)c2c(O)c3ccccc3oc2=O)cc1	.	.	.	94
O=C(CCCOc1ccccc1)Nc1cccc([N+](=O)[O-])c1	77	/	/	/
O=C(Oc1ccc(NC2=NS(=O)(=O)c3ccccc32)cc1)c1cccnc1	.	/	/	/
COc1ccc(NC(=O)c2ccccc2NC(=O)COc2ccccc2)cc1	.	.	.	.
O=c1c2[nH]c3ccccc3c2ncn1CCCn1ccnc1	.	.	.	.
SMILES	INS promoter inh	IL1B NFkB pot	NFkB transloc inh	IL1B cytotox
Cc1ccc(/C=C/c2nc3ccccc3[nH]2)o1	71.4	/	/	/
COc1cccc(CNC(=O)CSc2ccc(-c3cccs3)nn2)c1	.	/	/	/
O=c1c2[nH]c3ccc(Br)cc3c2ncn1CCCn1ccnc1	78.8	.	.	.
Nn1c(=O)[nH]c2c([nH]c3ccccc32)c1=O	.	/	/	/
COc1cc(C(=O)Nc2cccc(-c3nc4cc(C)ccc4o3)c2)cc(OC)c1OC	71	/	/	/
COc1ccc([N+](=O)[O-])cc1C1NN=C(c2ccccc2O)S1 (stereo unspecified)	.	.	33.0	.
Cc1cc(NS(=O)(=O)c2ccc(NC(=O)CCCOc3ccccc3)cc2)no1	/	45	.	.
COc1ccc(C(=O)NC(NC(=O)c2ccc(OC)c(OC)c2)c2ccccc2F)cc1OC	.	/	/	/
CCCCn1cnc2c([nH]c3cc(OC)ccc32)c1=O	.	.	.	.
O=C(c1cccs1)N1CCN(S(=O)(=O)c2ccccc2)CC1	.	.	.	.
CCOC(=O)C1CCCN(C2CC(=O)N(c3ccc(C)cc3)C2=O)C1 (stereo unspecified)	67.7	/	/	/
COc1cc([N+](=O)[O-])cc2sc(NC(=O)C3CC3)nc12	.	/	/	/
CC(C)C(OC(=O)c1nsc(Cl)c1Cl)C(=O)NCc1ccc2c(c1)OCO2 (stereo unspecified)	.	.	.	85.7
Cc1csc(NC(=O)C2CCN(S(=O)(=O)c3ccccc3F)CC2)n1	.	/	/	/
O=C(OCn1nnc2ccccc2c1=O)c1cccnc1	.	.	.	.
Cc1ccc2nc(-c3ccc(O)cc3)c(Nc3ccc4c(c3)OCCO4)n2c1	/	.	.	.
CCOc1ccc2nnc(-c3ccc(Br)cc3)n2n1	.	.	.	.
COc1cccc(CNC(=O)C2CCN(Cc3cnn(-c4ccccc4)c3-n3cccc3)CC2)c1	.	63.0	.	.
Cc1ccc(Cn2cc(SCC(N)=O)c3ccccc32)cc1	.	/	/	/

Compound activity from PubChem.
